Only some compounds are listed: those with a hit (about 7.3% of all), similar ones and a draw of the others.
Rab9 promoter act: activates the Rab9 promoter. Huh7 Rab9 promoter-luciferase reporter, luminescence, 24 h. Potency, µM (series often up to 9.22 µM), for the others: at the top dose activation, negative = inhibition, most hits filed as activators. 320,000 compounds, 2.8% hits. AID 485297; further: % of control where 0% means no effect; nearly all actives have a fitted effect of over 60% in size
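Measured in stably transfected Huh7 cells bearing a Rab9 promoter–luciferase construct: 24 h compound treatment at 37 °C, followed by luminescence detection.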
NPC1 prom act: NPC1 promoter activation. 320,000 compounds, 2.4% hits. Huh7 NPC1 promoter luciferase reporter, 24 h. Potency, µM (top dose mostly 9.22 µM), for the others: at the highest dose activation, hits mostly activators; further: % of control where 0% means no effect; nearly all actives have a fitted effect of over 60% in size
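Huh7 cells stably carrying NPC1 promoter–luciferase, plated in Opti-MEM with 10% FBS for 2 h, were exposed to compound in DMSO for 24 h at 37 °C; luciferase reagent was added for 10 min and luminescence read.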
SMN2 splice enh: SMN2 splice variant enhancement; HEK293 SMN2-luciferase splicing reporter, luminescence, 30-36 h; Potency, µM (top dose mostly 46.1 µM), for the others: at the top dose activity change, positive = activation, actives largely listed as activators; 210,000 compounds, 2.8% hits; AID 1458; further: % of control where 0% means no effect; nearly all actives have a fitted effect of over 55% in size
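HEK293 cells carry an SMN2 minigene-luciferase reporter in which exon 7 inclusion puts luciferase in frame. Cells were seeded at 2000 cells/well, attached for 10-12 hours, then exposed to compounds for 30-36 hours at 37C before ONE-Glo luminescence.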
KinaseGlo FLuc: blocks Kinase-Glo luciferase, a counter-screen artifact. 200,000 compounds, 0.28% hits. Potency, µM (top dose mostly 38.3 µM), without a hit: top-dose activity change, negative = inhibition, hits mostly inhibitors. Kinase-Glo luciferase, ATP luminescence, 8 min. Q27757; further: on the % scale 0 is the no-effect control and ±100 the full control effect; nearly all actives have a fitted effect of over 60% in size
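Compound is pinned into ATP-containing buffer (10 uM ATP, imidazole pH 7.2, 7 mM MgCl2). Kinase-Glo luciferase reagent is then added. Light output is recorded following an 8-min room-temperature incubation.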
FLuc modulator: inhibits or activates purified firefly luciferase, miR-21 counter-screen; P08659; purified FLuc, Km substrates, luminescence inhibition; Potency, µM (doses to about 57.5 µM), for the others: top-dose activity change, negative = inhibition, actives largely listed as inhibitors; 360,000 compounds, 6.9% hits; AID 588342;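 further: plate controls were vehicle for no effect and reference inhibitor for full effect; nearly all actives have a fitted effect of over 55% in size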
Target sequence (P08659 whole entry, looked up): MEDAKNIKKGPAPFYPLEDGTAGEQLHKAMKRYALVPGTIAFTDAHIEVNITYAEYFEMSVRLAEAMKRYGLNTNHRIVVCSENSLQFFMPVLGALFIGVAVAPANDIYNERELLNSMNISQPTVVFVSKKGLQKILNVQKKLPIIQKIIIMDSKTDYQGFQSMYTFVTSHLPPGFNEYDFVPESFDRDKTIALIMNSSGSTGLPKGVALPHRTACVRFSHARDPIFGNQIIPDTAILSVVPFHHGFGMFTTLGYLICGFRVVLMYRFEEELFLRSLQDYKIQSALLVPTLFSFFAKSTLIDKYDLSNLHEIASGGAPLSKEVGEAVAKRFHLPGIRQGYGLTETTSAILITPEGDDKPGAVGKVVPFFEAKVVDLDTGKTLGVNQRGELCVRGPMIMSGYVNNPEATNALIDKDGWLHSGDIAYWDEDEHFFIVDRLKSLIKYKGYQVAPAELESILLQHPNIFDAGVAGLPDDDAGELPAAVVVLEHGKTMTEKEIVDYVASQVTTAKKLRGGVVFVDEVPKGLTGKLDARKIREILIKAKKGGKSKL
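Purified P. pyralis luciferase (10nM final) with 10uM D-luciferin and 10uM ATP (Km levels) in 50mM Tris acetate pH 7.5, 10mM Mg acetate, 0.01% Tween-20, 0.05% BSA; qHTS 6-point titration, ~60 µM downward; luminescence read.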
The depositor's hits bear a star; ? = inconclusive; · = no result shown; [ ] = dose if it differs, or a comment. The call rests on the fitted dose curve; in most records, active means well fitted curve in the direction sought with a large enough effect; inconclusive means small, poorly fitted or top-dose-only effect, or another doubt; inactive means no such curve, though single readings can be large; an effect the other way counts as inactive or inconclusive. Potency means the concentration at half of the fitted maximal effect.

SMILES | Rab9 promoter act | NPC1 prom act | SMN2 splice enh | KinaseGlo FLuc | FLuc modulator
Cc1ccccc1-c1noc(-c2ccccc2OCC(=O)Nc2ccccc2[N+](=O)[O-])n1 | · | · | · | · | 4%
Cc1ccc(C)c(-c2csc(NC(=O)C3=COCCO3)n2)c1 | 0% | -2% | · | · | ?
CC=C(Cl)Cl | · | · | 3% | · | ·
O=C(Nc1ccccc1C(=O)O)c1cccc(NC(=O)c2ccccc2Br)c1 | -5% | 0% | · | · | 24µM*
CCc1nc(-c2cc(S(=O)(=O)N3CCN(c4ccccc4)CC3)ccc2OC)no1 | · | · | · | · | 1%
Cc1cc(Cl)ccc1Nc1sc(C(=O)c2cc3cc(Cl)ccc3o2)c(N)c1C#N | · | · | -40%[9.22 µM] | -3%[7.66 µM] | ·
CN(C)C(=O)COC(=O)c1ccccc1Nc1ccc(SC(F)F)cc1 | ? | ? | 13µM* | -13% | 27µM*
CCOC(=O)c1ccc(Nc2ncccc2[N+](=O)[O-])cc1 | 1µM* | 2.5µM* | · | -14% | 7.6µM*
CCCCOc1cccc(NC(=O)c2cccc(C(=O)Nc3cccc(OCCCC)c3)c2)c1 | · | · | -3% | · | -13%
CNC(=O)c1c(NC(=O)c2ccc(S(=O)(=O)N3CCCCC3)cc2)sc2c1CCC2 | · | · | · | · | -3%
CCc1ccc2c(c1)C1(NN=C(c3ccc(C)cc3)S1)C(=O)N2 (stereo not given) | -2% | -2% | -45% | -3% | 27µM*
Cn1c(=O)cc(OCCCC(=O)NC2CCCC2)c2ccccc21 | -2% | -3% | 16µM* | 0% | 1%
COC(=O)C(Cc1c[nH]c2ccccc12)NC(=O)c1ccc2nc[nH]c2c1 (stereo not given) | -2% | -3% | · | · | 2.4µM*
COC(=O)CSc1nc2ccc(NC(C)=O)cc2s1 | -5% | -4% | 15% | 0% | ?
CCN(CC)c1nc(-c2ccc(C(C)(C)C)cc2)nc2ccccc12 | · | · | ? | · | 5.4µM*
O=C1O/C(=C/c2ccccc2)N=C1c1ccccc1 | 0% | -1% | 7% | 0% | 2.7µM*
Cn1c(C(=O)NCc2cccnc2)cc2sc(Cl)cc21 | 4% | -7% | -45% | -2% | ?
CCCCN(CC)C(=O)CCNS(=O)(=O)c1ccc2c(c1)c(=O)n(C)c(=O)n2C | · | · | -25% | · | 0%
CCCCN(C)CCNC(=O)c1cc(=O)[nH]c2ccc(S(=O)(=O)N3CCCCCC3)cc12 | · | · | · | · | -1%
CS(=O)(=O)Cc1ccc(C(=O)Nc2cccc(-c3nc4ccccc4[nH]3)c2)cc1 | 18% | 14% | · | · | 13µM*
COC(=O)N1C2CC3(C)CC(=O)CC1(C)C3c1ccccc12 (stereo not given) | · | · | 4%[9.22 µM] | -6%[7.66 µM] | ·
Cc1ccc(NC(=O)c2cc(-c3ccccc3)n[nH]2)cc1 | 0% | 0% | · | · | ?
COc1ccccc1N/C=C(\C#N)c1nc2ccccc2[nH]1 | -28% | -16% | · | -9% | 3.4µM*
CC1CCN(c2oc(-c3cccs3)nc2S(=O)(=O)c2ccc(Cl)cc2)CC1 | · | · | -2% | · | -2%
COc1cc(C(c2c(C)[nH][nH]c2=O)c2c(C)[nH][nH]c2=O)ccc1OC(=O)c1cccc([N+](=O)[O-])c1 | -8% | -4% | -8% | 3% | 1%
SMILES | Rab9 promoter act | NPC1 prom act | SMN2 splice enh | KinaseGlo FLuc | FLuc modulator
C=CCN(C(=O)C1=NN(C2CCS(=O)(=O)C2)C(=O)CC1)c1nc(-c2ccc([N+](=O)[O-])cc2)cs1 (stereo not given) | 2.8µM* | 4µM* | 11µM* | -2% | -18%
COc1ccc2[nH]cc(/C=C/C(=O)c3ccccc3)c2c1 | 1.6µM* | 3.2µM* | · | · | 3.4µM*
Cc1ccc2c(c1)c1c(c(=O)n(Cc3ccccc3)c(=O)n1CC(=O)NCc1ccccc1Cl)n2C | · | · | -2% | · | -2%
Cc1ccc(-c2cc(C(=O)O)c3sc(N4CCCCC4)nc3n2)cc1 | 1% | -2% | -9% | -7% | 24µM*
CC(=O)c1cccc(NC(=S)NC(=O)c2ccc(C)cc2)c1 | 1.4µM* | 3.2µM* | 11µM* | 4% | 11µM*
CSc1nc(N)n2nc(C(C)(C)C)cc2n1 | -1% | 9% | · | · | 17µM*
CN(C)CCCNCCCN | · | · | -3% | · | ·
Cc1ccc(NC(=O)c2ccc(NC(=O)C3CCCCC3C(=O)O)cc2)cc1 (stereo not given) | -1% | -3% | · | · | 17µM*
